Structures are written as SMILES. About 83,000 compounds went through this panel and 20% of them were active in at least one assay; those are over-represented in the sample as a whole.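 Activity criterion: percent growth below 10, measured after cells in 96-well plates were exposed to a single compound concentration for 48 hours.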 The source made the active and inactive calls.

The subject of the assay is HL-60(TB) leukemia. The assay is described as follows: NCI-60 one-dose screen, 48 h (100 = growth as untreated, 0 = no growth, -100 = all killed). Particulars: 10 µM unless noted.
For the compound `CC(C)n1cc2c(N)ncnc2n1`, the growth was 101% (inactive). For `CCOC(=O)Oc1c(OC)cc(C(=O)O[C@@H]2C[C@@H]3CN4CCc5c([nH]c6cc(OC)ccc56)[C@H]4C[C@@H]3[C@H](C(=O)OC)[C@H]2OC)cc1OC`, the growth was -27.7% (active). Then `COc1cnc2c(c1)C(=O)c1c-2n(CCCN2CCCC2)c(=O)c2cc(F)ccc12`, with -28.7% (active). Consider `O=CN1N=C(c2ccc(Cl)cc2)CC1c1cccc(Nc2ccnc3cc(C(F)(F)F)ccc23)c1` (stereo not given), for which the growth was 31.6% (inactive). Then `COP(=O)(OC)C(c1ccccc1)(c1ccccc1)c1ccccc1`, with 45.3% (inactive); and `COCCn1cc(-c2nc(-c3c[nH]c4ncccc34)cs2)c2ccccc21`, with 76.9% (inactive); and `Cc1ccc(-c2nc(SCC(=O)N3CCN(c4cc5c(cc4F)c(=O)c(C(=O)O)cn5C4CC4)CC3)nc(Cl)c2C#N)cc1`, with 101% (inactive). As to `C=CCCC1(C)NC(=O)NC1=O` (stereo not given), the growth is 97.7% (inactive).

Take `COc1ccc(/C=N/OCC(O)CNCc2ccccc2)cc1OC1CCCC1` (stereo not given): the growth was 105% (inactive). Turning to `COc1ccc(C(=O)CSc2nccc(Nc3ccc(C(=O)O)cc3)n2)cc1`, the growth was 99.5% (inactive).

For `Cc1cc(C#Cc2ccc(C(C)(C)C)cc2)ccc1-n1c(/C=C/c2c(Cl)cccc2Cl)nc2ccccc2c1=O`, the growth was 99.6% (inactive). The figure for `CSc1nc2c(c(=O)n1C)C1(C(=O)N(Cc3ccccc3)c3ccccc31)c1c(nc(SC)n(C)c1=O)N2` is 73.4% (inactive). Then `O=C(CN1C(=O)S/C(=C\C(Cl)=C\c2ccccc2)C1=O)NC1CCS(=O)(=O)C1` (stereo not given), with 18.6% (inactive). The figure for `C=CC(=O)Nc1cccc(Nc2nc(SC)nc(-c3cccc([N+](=O)[O-])c3)c2C#N)c1` is 63.4% (inactive). With `Cn1c(=O)c2c(nc(Nc3cc(=O)[nH]c(=O)[nH]3)n2Cc2ccccc2)n(C)c1=O`, the growth was 90.6% (inactive). Then `Cc1ccccc1CNc1ncnc2[nH]ncc12`, with 49.2% (inactive). Take `O=C1C=C[C@H](O)[C@@]2(CO)O[C@@H]12`: the growth is -24.4% (active). The figure for `CCCCCCCCCCCCCCCCCC1OCC(COC(=O)O[C@]2(CC)C(=O)OCc3c2cc2n(c3=O)Cc3cc4ccccc4nc3-2)O1` (stereo not given in full) is 102% (inactive). For `CCN(CC)CCOC(COc1cc(C)cc(C)c1)COc1cc(C)cc(C)c1`, the growth was 20.3% (inactive).

As to `CCn1cc(C(=O)O)c(=O)c2cc(F)c(N3CCN(S(=O)(=O)c4ccc(OC)c(OC)c4)CC3)cc21`, the growth is 91.3% (inactive).

As for `Cc1ccc(N=Nc2c(N)nc(N)[nH]c2=O)cc1C`, the growth is 97.3% (inactive).

Take `NC(CSC(c1ccccc1)(c1ccccc1)c1cccc2ccccc12)C(=O)O` (stereo not given): the growth is 88.5% (inactive). The figure for `COc1ccc(NC(=O)c2ccc(Cl)cc2Cl)cc1` is 103% (inactive); for `O=C(N/N=C/c1ccc(Cl)cc1)c1ccccc1Nc1cccc(C(F)(F)F)c1` it is 84.7% (inactive); for `COc1ccc(-n2cnc3c(sc4ncc(Cl)cc43)c2=O)cc1` it is 90.1% (inactive).

`CCOC(=O)c1c(C)c2c(n1Cc1ccccc1)CSCC2=O`: the growth is 13.3% [100 µM] (inactive).

As for `O=C(CSc1nc2ccc([N+](=O)[O-])cc2[nH]1)Nc1cccc([N+](=O)[O-])c1`, the growth was 57.5% (inactive). The figure for `COC(=O)c1nc(=S)[nH]c(C(=O)OC)c1C(=O)c1ccccc1` is 116% (inactive); for `COC(=O)N/N=C/c1coc2ccc(Cl)cc2c1=O` it is 105% (inactive). `CC1=NN(c2cccc(S(N)(=O)=O)c2)C(=O)C1`: the growth was 124% (inactive).

`c1ccc2c(-c3nc4ccccc4[nH]3)cccc2c1`: the growth was -3.88% (active). Then `CCOC(=O)c1cc(C(=O)c2cc(OC)c(OC)c(OC)c2)n2ccccc12`, with -24.6% (active). Turning to `COC(=O)c1ccc2c(c1)nc(-c1ccc(O)c(OC)c1)n2-c1cc(C(C)(C)C)[nH]n1`, the growth is 103% (inactive). Turning to `Nc1cc(C(=O)O)[nH]c(=S)n1`, the growth is 123% (inactive). `Cn1ccc(=O)c(C(=O)Nc2nsc3ccc([N+](=O)[O-])cc23)c1`: the growth is 54.9% (inactive). As for `Oc1ccc(O)cc1`, the growth is 48.4% (inactive).

For `O=[N+]([O-])c1cc(C(F)(F)F)ccc1Sc1ccc(C(F)(F)F)cc1[N+](=O)[O-]`, the growth was 8.05% (active). On to `Cc1cc2ccccc2nc1-c1ccccc1F`, for which the growth is 97.4% (inactive). Regarding `CN(C)c1ccc(-c2ccc(-c3ccc(C(=N)N)cc3)s2)cc1`, the growth is 14.4% (inactive). The figure for `CCN(CC)CC(=O)N(CC)c1ccc(C)c(Cl)c1` is 71.7% (inactive).

The values are drawn from PubChem BioAssay (NCI).
